Results from PubChem BioAssay (NCATS).
Results filed as inconclusive are left out. The source made the active and inactive calls. Unless noted, calls come from the whole dose curve.

Legend:
[1] = molecular target: Lysosomal acid glucosylceramidase (Homo sapiens) (UniProt P04062); experiment: Glucocerebrosidase-p2 (AID 348; in the data active = potency below about 10 µM; note: potency is the fitted concentration of half-maximal effect); conditions: purified GBA, blue fluorogenic substrate, 40 min
Lysosomal acid glucosylceramidase (Homo sapiens), sequence (P04062 whole entry, looked up): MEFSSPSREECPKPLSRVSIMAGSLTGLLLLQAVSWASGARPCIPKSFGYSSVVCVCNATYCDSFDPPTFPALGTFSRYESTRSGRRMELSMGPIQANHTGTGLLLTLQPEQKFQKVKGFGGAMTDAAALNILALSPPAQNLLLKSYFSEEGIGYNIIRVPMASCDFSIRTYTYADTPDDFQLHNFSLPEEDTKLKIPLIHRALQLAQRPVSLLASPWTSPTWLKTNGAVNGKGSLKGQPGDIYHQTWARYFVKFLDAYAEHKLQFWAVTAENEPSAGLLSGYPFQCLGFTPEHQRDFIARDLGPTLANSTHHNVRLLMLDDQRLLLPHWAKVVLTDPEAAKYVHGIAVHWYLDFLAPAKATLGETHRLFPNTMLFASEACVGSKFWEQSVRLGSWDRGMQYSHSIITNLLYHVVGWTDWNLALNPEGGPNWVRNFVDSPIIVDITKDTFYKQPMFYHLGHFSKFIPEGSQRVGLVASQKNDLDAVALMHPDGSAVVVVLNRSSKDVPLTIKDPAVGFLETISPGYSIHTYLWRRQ
In short: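 Normal human glucocerebrosidase (0.2 nM) with blue fluorogenic substrate (80 uM final) in citrate/phosphate pH 5.9 with 10mM sodium taurocholate, 0.01% tween-20; 40 min RT, NaOH/glycine stop; fluorescence Ex 365/Em 440; AC50 from a titration from 0.6 nM upwards.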

[2] = AP1 Signaling Pathway (AID 357; active = well fitted curve in either direction with a large enough effect, not every such curve was filed as active;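 note: ME-180 reporter cells stimulated with EGF at its EC50 level; % is set by controls: 0 for no effect and ±100 for the full control effect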); conditions: ME-180 AP-1-bla reporter, EGF-induced, beta-lactamase ratio, 5 h; at 7.69 µM (top of the series) unless noted
In short: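 Cells are seeded overnight, exposed to compound titrations and an EC50 level of EGF for 5 hours at 37 °C, then loaded with CCF4 dye for 2.5 hours. Beta-lactamase activity under the AP-1 element is read as a blue/green ratio.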

[3] = molecular target: Cytochrome P450 1A2 (Homo sapiens) (UniProt P05177); experiment: p450-cyp1a2 (AID 410); conditions: recombinant CYP1A2, luciferin-ME demethylation, luminescence; series mostly up to 57 µM; note: potency is the fitted concentration of half-maximal effect;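 for activity change, negative = inhibition: -100% = full effect of reference inhibitor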
Cytochrome P450 1A2 (Homo sapiens), sequence (P05177 whole entry, looked up): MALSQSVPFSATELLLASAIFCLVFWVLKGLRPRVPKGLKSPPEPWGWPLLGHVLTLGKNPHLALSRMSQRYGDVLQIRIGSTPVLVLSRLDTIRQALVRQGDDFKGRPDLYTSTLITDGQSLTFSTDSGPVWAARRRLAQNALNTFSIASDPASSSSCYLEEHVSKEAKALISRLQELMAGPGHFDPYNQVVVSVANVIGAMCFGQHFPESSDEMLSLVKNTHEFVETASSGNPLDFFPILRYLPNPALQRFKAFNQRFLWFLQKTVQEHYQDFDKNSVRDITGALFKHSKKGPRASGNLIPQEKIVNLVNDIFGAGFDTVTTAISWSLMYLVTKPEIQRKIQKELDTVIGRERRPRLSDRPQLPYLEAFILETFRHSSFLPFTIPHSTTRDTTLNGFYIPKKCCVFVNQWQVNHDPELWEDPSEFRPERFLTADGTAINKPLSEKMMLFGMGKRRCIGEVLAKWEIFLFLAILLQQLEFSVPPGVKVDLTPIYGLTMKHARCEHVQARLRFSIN
In short: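 Read-out is luminescence from luciferin produced by CYP1A2 demethylation of Luciferin-ME (100uM, at Km). Detection reagent stopped the 60 min NADPH-dependent reaction; signals were normalized to 57 uM furafylline.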

[4] = Stat Signaling Pathway (AID 446; active = well fitted curve in either direction with a large enough effect, not every such curve was filed as active;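 note: ME-180 cervical cancer cells given 40 pM IL-6 alongside compound; SIE-controlled beta-lactamase reporter measured as 460/530 nm FRET emission ratio; % is set by controls: 0 for no effect and ±100 for the full control effect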); conditions: ME-180 (cervical carcinoma) SIE beta-lactamase reporter, IL-6 stimulated, 5 h; at 7.69 µM (top of the series) unless noted
In short: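 Emission at 460 and 530 nm (excitation 405 nm) reports SIE-controlled beta-lactamase in ME-180 cells. Cells received compound with 40 pM IL-6 for 5 hrs at 37 C; data scaled between 300 pM IL-6 and 125 nM JAK-inhibitor controls.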

[5] = molecular target: Glucocorticoid receptor (Homo sapiens) (UniProt P04150); experiment: GR-EFC Redistribution (AID 451); conditions: CHO-K1 GR-EFC translocation, beta-gal luminescence, 2 h; note: potency is the fitted concentration of half-maximal effect
Glucocorticoid receptor (Homo sapiens), sequence (P04150 whole entry, looked up, the tested form may be a part): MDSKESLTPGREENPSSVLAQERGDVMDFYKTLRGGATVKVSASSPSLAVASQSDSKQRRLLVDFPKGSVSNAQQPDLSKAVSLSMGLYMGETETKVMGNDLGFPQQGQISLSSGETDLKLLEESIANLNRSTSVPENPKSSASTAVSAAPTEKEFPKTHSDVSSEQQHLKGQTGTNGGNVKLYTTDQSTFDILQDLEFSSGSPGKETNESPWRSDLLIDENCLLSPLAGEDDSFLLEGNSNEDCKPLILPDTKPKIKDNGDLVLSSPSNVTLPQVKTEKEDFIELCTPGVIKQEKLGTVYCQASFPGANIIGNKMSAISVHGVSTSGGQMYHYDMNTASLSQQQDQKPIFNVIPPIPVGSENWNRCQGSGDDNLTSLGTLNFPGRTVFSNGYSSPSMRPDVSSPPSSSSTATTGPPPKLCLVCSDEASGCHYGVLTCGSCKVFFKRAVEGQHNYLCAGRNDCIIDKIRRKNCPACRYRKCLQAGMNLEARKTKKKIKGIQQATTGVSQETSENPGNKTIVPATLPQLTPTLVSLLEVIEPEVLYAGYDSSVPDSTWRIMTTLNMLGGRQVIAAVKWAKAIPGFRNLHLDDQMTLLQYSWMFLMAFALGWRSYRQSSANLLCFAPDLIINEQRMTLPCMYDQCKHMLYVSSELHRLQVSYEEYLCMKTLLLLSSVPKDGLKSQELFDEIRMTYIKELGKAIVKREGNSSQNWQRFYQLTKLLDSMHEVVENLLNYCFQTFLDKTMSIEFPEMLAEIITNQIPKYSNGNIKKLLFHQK
In short: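 CHO-K1 cells expressing nuclear EA and GR-ED fragments of b-gal; compounds titrated up to 46 uM final, 2 h at 37 C. GR nuclear translocation read as complemented b-gal luminescence after 1 h RT detection.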

[6] = molecular target: Mitogen-activated protein kinase 10 (Mus musculus) (UniProt Q61831); experiment: JNK3 AlphaScreen Assay (AID 530; active = well fitted curve in either direction with a large enough effect, not every such curve was filed as active;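 note: kinase came from lysate of stimulated human HepG2 cells; signal reports phosphorylation of biotinylated GST-cJun 1-79 at Ser73 with 10 µM ATP; % is set by controls: 0 for no effect and ±100 for the full control effect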); conditions: JNK3 lysate, c-Jun phosphorylation; series mostly up to 57.1 µM
In short: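 HepG2 lysate (IL-1b/TNFa pre-activated) + biotin-GST-cJun 1-79 + anti-pSer73 cJun; cpd titration, 15 min RT; ATP 10 uM start; Tris pH 7.6, MgCl2, DTT, vanadate; beads in EDTA buffer; AlphaScreen.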

[7] = molecular target: 3',5'-cyclic-AMP phosphodiesterase 4B (Homo sapiens) (UniProt Q07343); experiment: qHTS Assay for Inhibitors of PDE-IV (AID 607; active = well fitted activation curve with a large enough effect in the main read-out, with a control signal flat, not every such curve was filed as active; note: % of control where 0% means no effect); conditions: HEK293 ACTOne CNG channel cells, membrane potential fluorescence; series mostly up to 22.9 µM
3',5'-cyclic-AMP phosphodiesterase 4B (Homo sapiens), sequence (Q07343 whole entry, looked up): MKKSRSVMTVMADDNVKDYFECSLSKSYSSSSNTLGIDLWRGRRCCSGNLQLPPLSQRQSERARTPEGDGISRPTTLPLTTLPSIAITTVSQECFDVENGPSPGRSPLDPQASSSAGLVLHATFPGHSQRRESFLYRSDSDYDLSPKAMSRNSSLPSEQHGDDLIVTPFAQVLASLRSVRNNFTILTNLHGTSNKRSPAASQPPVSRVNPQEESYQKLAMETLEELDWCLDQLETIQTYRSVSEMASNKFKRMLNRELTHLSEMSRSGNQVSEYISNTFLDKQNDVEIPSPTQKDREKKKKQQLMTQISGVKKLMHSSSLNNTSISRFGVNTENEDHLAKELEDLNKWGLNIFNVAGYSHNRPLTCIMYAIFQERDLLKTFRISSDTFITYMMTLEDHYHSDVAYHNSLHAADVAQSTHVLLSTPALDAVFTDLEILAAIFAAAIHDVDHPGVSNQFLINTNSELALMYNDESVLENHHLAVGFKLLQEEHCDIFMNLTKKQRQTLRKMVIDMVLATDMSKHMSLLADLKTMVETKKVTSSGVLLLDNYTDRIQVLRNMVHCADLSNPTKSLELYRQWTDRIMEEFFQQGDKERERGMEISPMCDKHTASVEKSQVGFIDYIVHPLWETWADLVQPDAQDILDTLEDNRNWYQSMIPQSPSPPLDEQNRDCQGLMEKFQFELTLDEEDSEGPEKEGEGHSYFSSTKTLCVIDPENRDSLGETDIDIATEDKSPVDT
In short: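 The readout is membrane depolarisation from a cAMP-sensing CNG channel, detected with a potential dye at ex 535/em 590. Cells were HEK293-derived (endogenous PDE-IV) at 1000 cells/well, titrated up to 22.9 uM final.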

[8] = qHTS Assay for Lipid Storage Modulators (AID 1519); conditions: Drosophila S3 cells, BODIPY lipid droplet/cell ratio, laser cytometry, cells loaded with oleic acid; for activity change, negative = inhibition: at 57.5 µM (top of the series)
In short: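 Cells seeded at 5,000 per well were treated with compounds over a concentration series and loaded with oleic acid (400 uM, as added). Lipid droplet fluorescence (488 nm excitation, 500-530 nm channel) was read by laser-scanning cytometry and normalized to 20 uM Triacsin C.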

[9] = Primary qHTS for small molecule stabilizers of the endoplasmic reticulum resident proteome: Secreted ER Calcium Modulated Protein (SERCaMP) assay (AID 1508630; active = well fitted curve in the direction sought with a large enough effect; an effect the other way counts as inactive or inconclusive; note: % is set by controls: 0 for no effect and ±100 for the full control effect); conditions: SH-SY5Y GLuc-SERCaMP (Gaussia luciferase released on ER calcium loss) secretion, thapsigargin, luminescence; series mostly up to 38.4 µM
In short: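 The SH-SY5Y reporter protocol was run at 3 concentrations up to 38.3 uM (primary) or 11 concentrations (follow-up): 16 h compound, 100 nM thapsigargin for 4 h, then extracellular luciferase luminescence.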

[10] = molecular target: Glucocorticoid receptor (Homo sapiens) (UniProt P04150); experiment: GR-GFP Redistribution (AID 450;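 active = compounds whose dose series gives a full or clear partial fitted curve of increased nuclear translocation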; note: potency is the fitted concentration of half-maximal effect); conditions: U2OS GR-GFP nuclear translocation, laser cytometry, 2 h
[11] = molecular target: Cytochrome P450 3A4 (Homo sapiens) (UniProt P08684); experiment: qHTS Assay for Activators of Cytochrome P450 3A4 (AID 885; active = well fitted curve in the direction sought with a large enough effect; an effect the other way counts as inactive or inconclusive; note: nearly all actives have a fitted effect of over 65% in size); conditions: recombinant CYP3A4, Luciferin-PPXE luminescence, 60 min; series mostly up to 57.1 µM
Cytochrome P450 3A4 (Homo sapiens), sequence (P08684 whole entry, looked up): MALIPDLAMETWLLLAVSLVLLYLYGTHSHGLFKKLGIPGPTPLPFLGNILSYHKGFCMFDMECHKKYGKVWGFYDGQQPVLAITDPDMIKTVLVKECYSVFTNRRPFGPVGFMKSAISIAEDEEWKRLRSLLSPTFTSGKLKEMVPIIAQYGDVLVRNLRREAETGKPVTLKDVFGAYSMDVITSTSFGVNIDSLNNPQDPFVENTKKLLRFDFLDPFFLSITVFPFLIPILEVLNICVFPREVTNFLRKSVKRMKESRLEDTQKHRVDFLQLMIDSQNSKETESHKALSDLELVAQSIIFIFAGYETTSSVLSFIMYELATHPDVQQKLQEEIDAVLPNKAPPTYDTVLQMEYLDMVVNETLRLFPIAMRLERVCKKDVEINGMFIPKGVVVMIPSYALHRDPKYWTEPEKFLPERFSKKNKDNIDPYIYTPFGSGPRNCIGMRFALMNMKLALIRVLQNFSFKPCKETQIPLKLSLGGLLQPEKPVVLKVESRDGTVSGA
In short: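 Activators are scored by enhanced luminescence from CYP3A4 conversion of luciferin-PPXE (25uM, equal to KM) to luciferin, after 60 min at RT with an NADPH-regenerating system.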

[12] = Confirmation and Secondary Assay for Modulators of Hemoglobin Beta Chain Splicing at IVS2 654 locus (AID 910; active = well fitted curve in the direction sought with a large enough effect; an effect the other way counts as inactive or inconclusive;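 note: HeLa cells stably carrying EGFP split by mutant beta-globin IVS2-654 intron; % of control where 0% means no effect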); conditions: HeLa EGFP-654 splicing reporter, GFP fluorescence, 48 h; series mostly up to 38.3 µM
In short: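 HeLa cells stably expressing EGFP interrupted by β-globin IVS2-654 intron, seeded overnight in Opti-MEM/2% FCS, then treated 2 days at 37 °C. Restored splicing read as total peak GFP intensity per well by laser scanning cytometry (488 nm excitation, 500–520 nm emission); 500 nM antisense PNA as control.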

[13] = molecular target: Ubiquitin carboxyl-terminal hydrolase 1 (Homo sapiens) (UniProt O94782); experiment: Inhibitors of USP1/UAF1: Pilot qHTS (AID 504865; active = well fitted curve in the direction sought with a large enough effect; an effect the other way counts as inactive or inconclusive;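 note: rhodamine fluorescence freed from ubiquitin-rhodamine substrate followed over time; top concentration of the series differs between compounds; % is set by controls: 0 for no effect and ±100 for the full control effect; nearly all actives have a fitted effect of over 35% in size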); conditions: purified USP1/UAF1, Ub-rhodamine cleavage fluorescence; series mostly up to 54.9 µM
Ubiquitin carboxyl-terminal hydrolase 1 (Homo sapiens), sequence (O94782 whole entry, looked up): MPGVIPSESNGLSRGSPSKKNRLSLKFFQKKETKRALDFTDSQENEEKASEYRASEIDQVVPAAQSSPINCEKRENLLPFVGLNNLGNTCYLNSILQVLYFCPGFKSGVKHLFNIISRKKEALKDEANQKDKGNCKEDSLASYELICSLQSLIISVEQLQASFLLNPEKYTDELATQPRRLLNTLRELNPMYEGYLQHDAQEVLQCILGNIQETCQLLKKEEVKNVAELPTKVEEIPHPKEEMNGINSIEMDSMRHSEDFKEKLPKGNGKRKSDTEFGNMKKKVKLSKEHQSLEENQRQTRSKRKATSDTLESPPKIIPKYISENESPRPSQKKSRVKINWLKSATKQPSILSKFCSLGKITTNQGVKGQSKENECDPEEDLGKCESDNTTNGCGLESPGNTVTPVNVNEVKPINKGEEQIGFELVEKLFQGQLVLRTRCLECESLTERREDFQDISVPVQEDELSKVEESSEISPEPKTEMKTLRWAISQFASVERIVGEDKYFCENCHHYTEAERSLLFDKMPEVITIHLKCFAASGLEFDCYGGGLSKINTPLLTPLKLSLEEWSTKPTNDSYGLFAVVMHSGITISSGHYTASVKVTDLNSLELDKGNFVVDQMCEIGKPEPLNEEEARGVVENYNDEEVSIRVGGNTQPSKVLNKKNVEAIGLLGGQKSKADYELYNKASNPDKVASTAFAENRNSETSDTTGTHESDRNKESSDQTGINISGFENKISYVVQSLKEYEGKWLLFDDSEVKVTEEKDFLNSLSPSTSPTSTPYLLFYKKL
In short: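 1nM USP1/UAF1 + cpd, 15 min RT; start w/ Ub-Rho 150nM final; kinetic FL 480/540 nm, 6 reads q60 s. Buffer 50mM HEPES pH 7.8, 0.5mM EDTA, 1mM TCEP, 0.01% Tween-20, 0.1 mg/ml BSA.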

[14] = molecular target: Cytochrome P450 3A4 (Homo sapiens) (UniProt P08684); experiment: qHTS Assay for Inhibitors and Substrates of Cytochrome P450 3A4 (AID 884; active = well fitted curve in the direction sought with a large enough effect; an effect the other way counts as inactive or inconclusive; note: nearly all actives have a fitted effect of over 50% in size; note: potency is the fitted concentration of half-maximal effect); conditions: recombinant CYP3A4, Luciferin-PPXE luminescence; series mostly up to 57.1 µM
In short: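 Luminescent readout of luciferin produced by CYP3A4 (20 nM) dealkylation of Luciferin-PPXE, 25 uM (its KM). NADPH-driven reaction ran 60 min at RT after 10 min compound preincubation; data scaled to 57 uM ketoconazole as 100% inhibition.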

[15] = molecular target: Cytochrome P450 2D6 (Homo sapiens) (UniProt P10635); experiment: qHTS Assay for Inhibitors and Substrates of Cytochrome P450 2D6 (AID 891; active = well fitted curve in the direction sought with a large enough effect; an effect the other way counts as inactive or inconclusive; note: potency is the fitted concentration of half-maximal effect; nearly all actives have a fitted effect of over 60% in size); conditions: recombinant CYP2D6, luciferin-ME EGE luminescence; series mostly up to 57.1 µM
Cytochrome P450 2D6 (Homo sapiens), sequence (P10635 whole entry, looked up): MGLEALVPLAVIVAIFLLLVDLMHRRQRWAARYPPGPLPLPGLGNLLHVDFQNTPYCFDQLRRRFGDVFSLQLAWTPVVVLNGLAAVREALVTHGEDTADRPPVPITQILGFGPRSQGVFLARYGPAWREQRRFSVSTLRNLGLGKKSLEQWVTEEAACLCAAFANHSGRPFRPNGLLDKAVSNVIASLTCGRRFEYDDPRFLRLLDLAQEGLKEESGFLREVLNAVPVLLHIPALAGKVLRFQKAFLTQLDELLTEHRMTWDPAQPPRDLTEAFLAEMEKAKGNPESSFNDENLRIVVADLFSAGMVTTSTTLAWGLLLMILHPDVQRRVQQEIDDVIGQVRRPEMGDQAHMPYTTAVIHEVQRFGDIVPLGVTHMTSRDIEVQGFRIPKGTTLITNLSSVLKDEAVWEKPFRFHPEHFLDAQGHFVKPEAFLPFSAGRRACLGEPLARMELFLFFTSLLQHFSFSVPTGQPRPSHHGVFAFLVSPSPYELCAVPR
In short: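 Luminescent read-out of luciferin formed by 5 nM human CYP2D6 demethylating 30 uM Luciferin-ME EGE (Km level) over 60 min at room temperature after NADPH regeneration addition. Data normalized to full inhibition by 1.43 uM quinidine.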

[16] = Confirmation and Secondary Assay for Modulators of Hemoglobin Beta Chain Splicing at IVS2 705 locus (AID 930; active = well fitted curve in the direction sought with a large enough effect; an effect the other way counts as inactive or inconclusive;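 note: HeLa cells stably expressing the EGFP-705 splicing reporter; GFP fluorescence per well restored by corrected splicing of the IVS2-705 intron in EGFP; % of control where 0% means no effect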); conditions: HeLa EGFP-705 splicing reporter, GFP fluorescence, 48 h; series mostly up to 38.3 µM
In short: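 Read-out: total peak GFP fluorescence per well (488 nm excitation, 500-520 nm emission) by laser-scanning cytometry. Cells: HeLa EGFP-705 splicing reporter, 2 days compound exposure in Optimem/2% FCS.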

[17] = molecular target: Cytochrome P450 2C19 (Homo sapiens) (UniProt P33261); experiment: qHTS Assay for Inhibitors and Substrates of Cytochrome P450 2C19 (AID 899; active = well fitted curve in the direction sought with a large enough effect; an effect the other way counts as inactive or inconclusive; note: potency is the fitted concentration of half-maximal effect; nearly all actives have a fitted effect of over 60% in size); conditions: recombinant CYP2C19, luciferin-H EGE luminescence; series mostly up to 57.1 µM
Cytochrome P450 2C19 (Homo sapiens), sequence (P33261 whole entry, looked up): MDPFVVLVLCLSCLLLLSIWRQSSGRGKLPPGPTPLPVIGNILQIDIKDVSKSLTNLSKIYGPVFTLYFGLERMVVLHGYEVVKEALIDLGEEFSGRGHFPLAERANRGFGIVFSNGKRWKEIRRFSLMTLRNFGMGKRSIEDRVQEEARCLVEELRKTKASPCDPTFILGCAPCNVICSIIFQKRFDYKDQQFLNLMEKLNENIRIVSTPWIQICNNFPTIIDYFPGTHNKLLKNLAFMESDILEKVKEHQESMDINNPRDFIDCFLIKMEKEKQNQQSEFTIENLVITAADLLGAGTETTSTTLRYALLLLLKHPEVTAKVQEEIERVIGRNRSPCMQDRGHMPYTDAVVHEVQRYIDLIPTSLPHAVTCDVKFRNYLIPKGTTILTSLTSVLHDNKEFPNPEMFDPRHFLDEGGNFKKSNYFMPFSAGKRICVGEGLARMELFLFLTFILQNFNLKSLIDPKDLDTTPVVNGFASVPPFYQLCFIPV
In short: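 Luminescent read-out of luciferin formed from Luciferin-H EGE (10uM, equal to KM). Enzyme 5nM in 50mM KPO4; compound added, 10 min at 37C, then NADPH regenerating system for 60 min at 37C. Full inhibition defined by 57uM ketoconazole.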

[18] = measured here: cell count channel max response
[19] = measured here: lipid channel max response

Row | Compound | Potency [1] | activity change, negative = inhibition [2] | Potency [3] | activity, negative = inhibition [4] | Potency [5] | Potency [6] | Potency [7] | activity change, negative = inhibition [8] | max response [8, 18] | max response [8, 19] | outcome [9] | Potency [10] | Potency [11] | Potency [12] | Potency [13] | Potency [14] | Potency [15] | outcome [16] | Potency [17]
1 | O=S(=O)(c1ccccc1)N1CCC2(CCN(Cc3nccs3)CC2)CC1 | > 11.4 µM (inactive) | 19.1% (inactive) | inactive | -4.54% (inactive) | > 46 µM (inactive) | inactive | inactive | 0.281% (inactive) | 4.88% | 7.01% | inactive | – | – | – | – | – | – | – | –
2 | CN1CCC2(CC1)CCN(S(=O)(=O)c1ccccc1)CC2 | > 11.4 µM (inactive) | -4.78% (inactive) | inactive | -1.02% (inactive) | > 46 µM (inactive) | inactive | inactive | -2.86% (inactive) | 8% | 9.03% | inactive | – | – | – | – | – | – | – | –
3 | COc1ccccc1CNc1nc(-c2ccccc2CN(C)C)nc2ccccc12 | > 11.4 µM (inactive) | 16.7% (inactive) | 0.794 µM (active) | -12.4% (inactive) | > 46 µM (inactive) | inactive | – | 3.53% (inactive) | -19.9% | -15.9% | inactive | > 46 µM (inactive) | inactive | inactive | inactive | – | – | – | –
4 | CN(C)Cc1ccccc1-c1cncnc1NCc1cccnc1 | > 11.4 µM (inactive) | -0.642% (inactive) | 12.6 µM (active) | 9.42% (inactive) | > 46 µM (inactive) | inactive | inactive | 2.08% (inactive) | 3.75% | 4.73% | inactive | > 46 µM (inactive) | inactive | inactive | inactive | 1.58 µM (active) | 6.31 µM (active) | inactive | –
5 | COC(=O)N1CCC2(CC1)CN(c1ccncc1)C2 | > 11.4 µM (inactive) | 1.61% (inactive) | inactive | -7.68% (inactive) | > 46 µM (inactive) | inactive | inactive | 3.84% (inactive) | 7.79% | 12.9% | inactive | – | – | – | – | – | – | – | –
6 | CN(C)c1ccc(-c2cncnc2NCc2ccccc2)cc1 | > 11.4 µM (inactive) | -0.796% (inactive) | 1 µM (active) | -2.24% (inactive) | > 46 µM (inactive) | – | – | 9.86% (inactive) | -3.1% | 16.1% | inactive | > 46 µM (inactive) | – | inactive | – | inactive | – | inactive | 0.398 µM (active)
7 | COc1ccccc1CN1CCC2(CC1)CCN(C(=O)c1ccco1)CC2 | > 11.4 µM (inactive) | -17.3% (inactive) | inactive | -4.26% (inactive) | > 46 µM (inactive) | inactive | inactive | 3.05% (inactive) | 1.79% | 7.5% | inactive | – | – | – | – | – | – | – | –
8 | CC(C)CN1CC2(CCN(C(=O)c3cccc(F)c3)CC2)C1 | > 11.4 µM (inactive) | 10.2% (inactive) | inactive | -19.8% (inactive) | > 46 µM (inactive) | inactive | inactive | 2.36% (inactive) | 11.5% | 16.2% | inactive | – | – | – | – | – | – | – | –
9 | CN1CCCC2(CCN(S(=O)(=O)c3ccccc3)CC2)C1 | > 11.4 µM (inactive) | 17.6% (inactive) | 20 µM (active) | -3% (inactive) | > 46 µM (inactive) | inactive | inactive | 2.33% (inactive) | 19.8% | 25% | inactive | – | – | – | – | – | – | – | –
10 | COc1ccccc1CN1CCC2(CCNCC2)CC1 | > 11.4 µM (inactive) | -18.9% (inactive) | inactive | 6.24% (inactive) | > 46 µM (inactive) | inactive | inactive | -2.64% (inactive) | 1.08% | -0.266% | inactive | – | – | – | – | – | – | – | –
11 | CN(C)Cc1ccccc1-c1cncnc1NC1CC1 | > 11.4 µM (inactive) | -1.86% (inactive) | 15.8 µM (active) | 2.98% (inactive) | > 46 µM (inactive) | inactive | inactive | 6.51% (inactive) | 18.3% | 22.5% | inactive | > 46 µM (inactive) | inactive | inactive | inactive | – | – | inactive | –
12 | CC(C)CN1CCC2(CC1)CCN(C(=O)c1cccn1C)CC2 | > 11.4 µM (inactive) | -13.5% (inactive) | inactive | -4.86% (inactive) | > 46 µM (inactive) | inactive | inactive | 0.342% (inactive) | -5.62% | -4.46% | inactive | – | – | – | – | – | – | – | –
13 | Cc1noc(C)c1C(=O)N1CCC2(CCCN(Cc3ccc(C#N)cc3)C2)CC1 | > 11.4 µM (inactive) | 4.42% (inactive) | inactive | 3.17% (inactive) | > 46 µM (inactive) | inactive | inactive | 6.31% (inactive) | 22.7% | 33.4% | inactive | – | – | – | – | – | – | – | –
14 | CN(C)Cc1ccccc1-c1cncnc1NCc1cccs1 | > 11.4 µM (inactive) | 8.74% (inactive) | 25.1 µM (active) | -5.04% (inactive) | > 46 µM (inactive) | inactive | inactive | 5.02% (inactive) | 16.5% | 25.4% | inactive | > 46 µM (inactive) | inactive | inactive | inactive | – | – | inactive | –
